The test system of the assay is DHL-10. Put plainly: apoptosis induction in cancer cell lines, late-stage follow-up, mechanism study for MCL1-BIM inhibitor project, imaging, DAPI staining, cell line panel, probe (AID 624396). Particulars: DAPI nuclear morphology.

Calls of active or inactive are those of the source.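 The calls were made as follows: active = over 15% of cells apoptotic at 25 µM, or half-maximal dose of 10 µM or lower; inactive = the rest.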

With `CCN1CCN(C(c2ccc(C(F)(F)F)cc2)c2ccc3cccnc3c2O)CC1` (stereo unspecified), the compound was called inactive.

For the origin of these results see PubChem BioAssay AID624396 (The Scripps Research Institute Molecular Screening Center, 2012).
